Screening results deposited in PubChem by National Center for Advancing Translational Sciences (NCATS).
Hits are enriched below; roughly 6.1% of the tested compounds scored in any of these assays.
DRD3 agonist = D3 dopamine receptor (human) agonism; P35462; D3R DiscoveRx beta-arrestin cells, luminescence, 90 min; max activation, %; 410,000 tested, 0.58% active; AID 652048; in the data active means max activation above about 30%
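Cells at 1500/well, incubated overnight, then treated with pinned compounds (dopamine as control) for 90 min at 37 degrees C. DiscoveRx reagent added for 30 - 60 minutes at room temperature; luminescence read.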
D1 ag = human D1 receptor agonism. 360,000 tested, 1% active. AID 504660. activation, % at 2 µM. HEK293 T-REx D1 cells, calcium flux, agonist mode; in the data active means activation above about 30%
Target sequence (P21728 whole entry, looked up): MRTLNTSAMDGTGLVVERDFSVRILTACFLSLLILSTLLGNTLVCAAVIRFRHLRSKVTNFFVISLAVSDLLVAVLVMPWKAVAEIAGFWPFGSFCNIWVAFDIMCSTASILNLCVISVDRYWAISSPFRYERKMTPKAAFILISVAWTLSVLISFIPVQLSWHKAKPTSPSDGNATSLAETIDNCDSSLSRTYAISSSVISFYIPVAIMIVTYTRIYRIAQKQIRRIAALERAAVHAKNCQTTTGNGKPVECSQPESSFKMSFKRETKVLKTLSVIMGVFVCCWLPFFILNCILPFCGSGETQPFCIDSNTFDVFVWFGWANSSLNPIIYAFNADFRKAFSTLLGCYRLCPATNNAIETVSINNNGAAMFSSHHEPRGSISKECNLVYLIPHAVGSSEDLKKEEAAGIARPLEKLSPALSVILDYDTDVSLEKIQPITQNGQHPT
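Agonism was scored from calcium flux recorded over 180 s (1 read/s) after pintool compound addition, following a 10-cycle baseline. Cells were inducible force-coupled HEK293 TREx D1, plated overnight at 30 C and loaded with no-wash calcium dye.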
D3 antag = antagonists of human D3 dopamine receptor | max response, negative = inhibition, % | 360,000 tested, 2.5% active | AID 652054 | D3R cells, DiscoveRx beta-arrestin luminescence, antagonist mode; stronger effect = lower value | P35462; in the data active means max response below about -50%
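Cells plated overnight at 1500 cells/well, then exposed to library compounds with dopamine controls for 90 minutes at 37 degrees C. DiscoveRx reagent added for 30–60 minutes at room temperature; luminescence read, quantitative HTS format.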
D1 PAM = human D1 dopamine receptor positive modulation. HEK293 TREx D1 cells, calcium flux, dopamine EC20 potentiation. potentiation, % at 10 µM. 360,000 tested, 0.036% active. AID 504651. P21728; in the data active means potentiation above about 30%
D1 antagonist = blocks dopamine activation of the human D1 receptor; 360,000 tested, 3.2% active; activity change, negative = inhibition, % at 10 µM; HEK293 TREx D1 cells, calcium flux, dopamine EC80; stronger effect = lower value; P21728; in the data active means activity change below about -30%
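Cells carrying a force-coupled, tetracycline-inducible human D1 receptor report calcium flux. Each well gets a 10 s baseline, compound with 180 s monitoring, then an EC80 dopamine stimulus with a second 180 s kinetic read.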
Hits are given with their value; . = inactive; ? = inconclusive; / = no result given.

SMILES | DRD3 agonist | D1 ag | D3 antag | D1 PAM | D1 antagonist
Cc1cnc(CN(C)C(=O)c2ccc3oc(Cc4ccccc4)nc3c2)[nH]1 | . | . | . | . | .
Cc1ccc(C)c(Cn2c3ccccc3c3cnn(CC(=O)NC(C)CCc4ccccc4)c(=O)c32)c1 (stereo unspecified) | . | . | / | . | .
CCOC(=O)c1noc2ncnc(Nc3ccc(C)c(F)c3)c12 | . | . | / | . | .
CNCc1c(OCc2ccccc2)ccc2ccccc12 | . | . | ? | . | -45
CCOC(=O)/C(C#N)=C\c1ccc(N2CCN(C/C=C/c3ccccc3)CC2)cc1 | . | 109 | ? | . | .
CCN(Cc1ccc(OC)c(F)c1)C(=O)/C=C/c1ccc(S(=O)(=O)N2CCOCC2)cc1 | . | . | . | . | -41
Nc1nc(N)c(N=Nc2ccccc2)c(=O)[nH]1 | . | / | . | / | /
COc1ccc(N2C(=O)C(Cl)=C(Oc3cccc(OC)c3)C2=O)cc1 | . | . | -58.3 | . | .
Cc1c2cnn(CC(=O)N3CCCCC3)c(=O)c2c(C)n1Cc1ccc(Cl)cc1 | . | . | / | . | .
CCS(=O)(=O)N1CC(=O)N(c2ccc(Cl)cc2)C(C)(C(=O)NC2CCCCC2)C1 (stereo unspecified) | . | . | / | . | .
COc1cccc(CNC(=O)c2ccc(-n3c(C)cc4c3CCC(C)C4)cc2)c1 (stereo unspecified) | . | . | / | . | .
Cc1sc2ncn(CC(=O)N3CCN(c4cccc(Cl)c4)CC3)c(=O)c2c1S(=O)(=O)N1CCC(C)CC1 | . | . | / | . | .
CCOc1ccccc1NC(=O)Cn1c(=O)n(Cc2cccs2)c(=O)c2cccnc21 | . | . | / | . | .
CCOC(=O)c1ccc(N2C(=O)c3n[nH]c(-c4ccco4)c3C2c2ccccc2OC)cc1 (stereo unspecified) | . | . | / | . | .
CN(CC(=O)Nc1ccc(F)cc1)C(=O)COc1ccccc1Cc1ccccc1 | . | . | . | . | -84.7
O=C(c1cc2ccccc2o1)N1CCN(S(=O)(=O)c2cccs2)CC1 | . | . | -56.3 | . | .
CN(CCOc1ccc(Cl)cc1)Cc1cccc(S(=O)(=O)N(C)C)c1 | 47 | . | . | . | .
O=C(NCCCCNC(=O)c1cccs1)c1cccs1 | . | . | . | . | .
CCN(CC)S(=O)(=O)c1ccc(S(=O)(=O)NCc2cccs2)cc1 | . | . | . | . | .
Cc1nc2nncn2c(NCc2ccc(Cl)cc2)c1C | . | . | / | . | -34.2
COc1ccccc1NS(=O)(=O)c1ccc(OC)c([N+](=O)[O-])c1 | . | . | . | . | .
Cc1ccccc1NC(=O)c1ccc(NS(=O)(=O)c2cc(C(C)(C)C)cc(C)c2C)cc1 | . | . | -57 | . | -85
CCNC(=S)N(Cc1ccc2c(c1)OCO2)C1CC(=O)N(c2ccc(F)cc2)C1=O (stereo unspecified) | . | . | . | . | -60
Cc1ccn2c(=O)c(C(=O)NCCc3ccc(S(N)(=O)=O)cc3)c(O)nc2c1 | . | . | / | . | .
CCOc1ccc(NC(=O)C2CCCN(S(=O)(=O)c3ccc(Br)s3)C2)cc1 (stereo unspecified) | . | . | / | . | .
SMILES | DRD3 agonist | D1 ag | D3 antag | D1 PAM | D1 antagonist
Cc1ccc(S(=O)(=O)NCCC(=O)N2CCN(C/C=C/c3ccccc3)CC2)cc1 | . | . | . | . | .
COc1ccc(/C=N/OCC(=O)NC(c2ccccc2)c2ccccc2)c(OC)c1 | . | . | . | . | .
CCOc1ccc(NC(=O)Nc2ccc3snnc3c2)cc1 | . | . | / | . | -39
Cc1ccc(-c2onc(C)c2C)cc1S(=O)(=O)NCc1cccs1 | . | . | / | . | .
Cc1ccc2[nH]c(C(=O)N3CCCC(Nc4ccc(F)cc4)C3)cc2c1 (stereo unspecified) | . | . | . | . | -30
Cc1noc(C)c1COc1ccc(C(=O)O)cc1 | 33 | . | . | . | .
CC(C)[C@@H](C(=O)NCC1CCC(C(=O)O)CC1)n1nnc2ccccc2c1=O (stereo partly specified) | . | . | -56.8 | . | .
Cc1cccc(NC(=O)CSc2nc3c([nH]c4ccccc43)c(=O)n2-c2ccc(F)cc2)c1C | . | . | / | . | -33
CC(C)(C)c1ccc(-c2noc(CCC(N)=O)n2)cc1 | . | . | . | . | -40
CC(=O)Nc1cccc(-c2ccnc3c2CC(C(=O)Nc2ccc4c(c2)OCO4)O3)c1 (stereo unspecified) | . | / | -55 | / | /
Cn1cccc1-c1cc2n(n1)CCC(=O)N2CC(=O)Nc1ccc(F)cc1Cl | . | . | / | . | .
CCOc1c(Cl)cc(CNc2ccc3[nH]c(=O)[nH]c3c2)cc1OC | . | . | / | . | .
CCOC(=O)c1c(C)[nH]c(C(=O)COC(=O)/C=C/c2ccc(OC(F)F)cc2)c1C | . | . | . | . | .
Cc1ccc(NC(=O)[C@@H](c2ccccc2)N2Cc3ccccc3C2=O)cc1F | . | . | / | . | .
COc1ccc(-c2nn(C)c3sc(C(=O)Nc4cc(OC)c(OC)c(OC)c4)cc23)cc1OC | . | . | / | . | .
Cn1c(-c2ccccc2)c(C(=O)CCl)c2ccccc21 | . | . | -51 | . | .
Cc1ccc(C)c(N2CCN(C(=O)CS(=O)(=O)c3cccc4nsnc34)CC2)c1 | . | . | / | . | .
c1ccc(-n2ncc3c(N4CCN(CCOc5cccc6ccccc56)CC4)ncnc32)cc1 | 40 | . | . | . | .
COc1cc(/C=C/C(=O)OCC(=O)Nc2cc(S(=O)(=O)N(C)C)ccc2Cl)ccc1O | . | . | . | . | .
CC(=O)Nc1ccc(NC(=O)C2Cc3c(-c4ccco4)ccnc3O2)cc1 (stereo unspecified) | . | / | -61 | / | /
CC(=O)NS(=O)(=O)c1ccc(NC(=O)CC(C)c2ccccc2)cc1 (stereo unspecified) | . | . | . | . | .
COC(=O)c1ccc(NC(=O)CCN2CCN(c3ccccc3)CC2)cc1 | . | . | . | . | .
Oc1c(Cl)cc(Cl)cc1/C=N/c1nccs1 | . | . | . | . | .
CCC(=O)Nc1ccc2nc3c(=O)n(C)c(=O)n(C)c3nc2c1 | . | . | / | . | .
CCOC(=O)c1ccc(NC(=O)NCCOCCn2c(=O)oc3ccccc32)cc1 | . | . | / | . | .
COc1ccccc1NS(=O)(=O)c1ccc(NC(=O)N2CCCCC2)cc1 | . | . | . | . | -46
COc1ccc(CN2C(=O)C(NC(=O)c3ccccc3C)(C(F)(F)F)N=C2c2ccccc2)cc1 (stereo unspecified) | . | . | / | . | .
CCOc1cccc(C(=O)N(Cc2ccc(F)cc2)C2CCS(=O)(=O)C2)c1 (stereo unspecified) | 38 | . | . | . | .
O=C(COC(=O)c1n[nH]c2ccccc12)NCCc1ccc(Cl)cc1 | . | . | . | / | -30
